Measured values reported in the supplement of paper PMC7695840.
Structures can show the parent of a compound that is named as a salt.

What was measured:
[1] = test system: Staphylococcus aureus MW2 delta-mecA (mecA-); assay: normalized GFP fluorescence (growth of mecA- strain) (fraction of control range); higher = more growth of mecA- strain; details: compound concentration: 150 uM; cefoxitin: subinhibitory; fluorescent label: GFP
Method in brief: (§1)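 S. aureus MW2 cells, pre-induced, were used as a 1:1 mix of a DsRed strain carrying the gene and a GFP strain lacking it, in LB with a subinhibitory antibiotic dose set each day. At 5 µL/well they were placed onto 150 μM compound (1.5% DMSO) in 1536-well plates, one replicate, and kept unshaken for 20 h at 37 °C, 90% humidity. After DsRed (540/590) and GFP (485/520) reads scaled per plate to single-strain control medians, plates with high untreated ratios and rows with DsRed/GFP >10 were excluded.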

[2] = test system: Staphylococcus aureus MW2 (mecA+); assay: normalized DsRed fluorescence (growth of mecA+ strain) (fraction of control range); higher = more growth of mecA+ strain; details: compound concentration: 150 uM; cefoxitin: subinhibitory; fluorescent label: DsRed
Method in brief: as §1

| SMILES | normalized GFP fluorescence [1] | normalized DsRed fluorescence [2] |
| --- | --- | --- |
| OC(CCN1CCCCC1)(c1ccccc1)C1CC2C=CC1C2 (configuration not stated) [Biperiden hydrochloride] | 0.119 | 0.714 |
| O=c1ccn([C@@H]2O[C@H](CO)[C@@H](O)[C@H]2O)c(=O)[nH]1 [Uridine] | 0.265 | 0.849 |
| O[C@H]1[C@H](O)[C@@H](O)[C@H](O)[C@@H](O)[C@H]1O | 0.236 | 0.698 |
| CCCc1nc2c(C)cc(-c3nc4ccccc4n3C)cc2n1Cc1ccc(-c2ccccc2C(=O)O)cc1 | 0.106 | 0.194 |
| COc1ccc2[nH]c([S+]([O-])Cc3ncc(C)c(OC)c3C)nc2c1 (configuration not stated) | 0.481 | 1.2 |
| CC[C@@]1(O)C(=O)OCc2c1cc1n(c2=O)Cc2cc3c(CN(C)C)c(O)ccc3nc2-1 | 0.791 | 0.763 |
| CC1(C)[C@@H](O)CC[C@]2(C)[C@H]3C(=O)C=C4[C@@H]5C[C@@](C)(C(=O)O)CC[C@]5(C)CC[C@@]4(C)[C@]3(C)CC[C@@H]12 [Enoxolone (Glycyrrhetin)] | 0.0336 | 0.987 |
| CC1=NN(c2ccccc2)C(=O)C1 [Edaravone (MCI-186)] | 0.706 | 0.531 |
| CNNCc1ccc(C(=O)NC(C)C)cc1 | 0.425 | 0.606 |
| CS(=O)(=O)c1ccc([C@@H](O)[C@@H](CO)NC(=O)C(Cl)Cl)cc1 | 0.776 | 0.661 |
| CN(CCOc1ccc(CC2SC(=O)NC2=O)cc1)c1ccccn1 (configuration not stated) | 0.341 | 0.876 |
| CCOc1cc(CC(=O)N[C@@H](CC(C)C)c2ccccc2N2CCCCC2)ccc1C(=O)O | -0.00461 | 0.578 |
| Cc1cc(O)cc(C)c1Cl | 0.0289 | 0.544 |
| COc1cc(N)c(Cl)cc1C(=O)NC1CCN(CCCOc2ccc(F)cc2)CC1OC (configuration not stated) | 0.458 | 0.643 |
| COc1cc2nccc(Oc3ccc(NC(=O)C4(C(=O)Nc5ccc(F)cc5)CC4)cc3)c2cc1OC [Cabozantinib malate] | 0.367 | 0.686 |
| C[C@]12CCC(=O)C=C1[C@@H]1C[C@@H]1[C@H]1[C@@H]3[C@@H]4C[C@@H]4[C@@]4(CCC(=O)O4)[C@@]3(C)CC[C@@H]12 | 0.162 | 0.65 |
| Cc1onc(-c2ccccc2)c1-c1ccc(S(N)(=O)=O)cc1 [Valdecoxib] | 0.291 | 0.573 |
| CNC[C@H](O)c1ccc(O)c(O)c1 | 0.95 | 0.812 |

| SMILES | normalized GFP fluorescence [1] | normalized DsRed fluorescence [2] |
| --- | --- | --- |
| CC1=C(C(=O)O)N2C(=O)[C@@H](NC(=O)[C@H](N)c3ccccc3)[C@H]2SC1 | 0.18 | 1.02 |
| C[C@@H]1CC(=O)NN=C1c1ccc(NN=C(C#N)C#N)cc1 [Levosimendan] | 0.00346 | 0.512 |
| O=C1CN(/N=C/c2ccc([N+](=O)[O-])o2)C(=O)N1 | 0.0054 | 0.0533 |
| CCOC(=O)OC(C)OC(=O)[C@@H]1N2C(=O)[C@@H](NC(=O)[C@H](N)c3ccccc3)[C@H]2SC1(C)C (some centres not stated) | 0.00819 | 0.591 |
| CN(C)CC[C@@H](c1ccc(Cl)cc1)c1ccccn1 | 0.307 | 0.588 |
| NC(=O)N1c2ccccc2CC(=O)c2ccccc21 | 0.596 | 0.408 |
| Cc1cc(C#N)cc(C)c1Oc1nc(Nc2ccc(C#N)cc2)nc(N)c1Br [Etravirine (TMC125)] | 0.423 | 0.589 |
| CCCC(CCC)C(=O)O [Valproic acid sodium salt (Sodium valproate)] | 0.506 | 0.638 |
| O=P(O)(O)C(O)(Cc1cccnc1)P(=O)(O)O [Risedronic acid (Actonel)] | 0.68 | 0.671 |
| N#CC[C@H](C1CCCC1)n1cc(-c2ncnc3[nH]ccc23)cn1 | 0.187 | 0.956 |
| O=C(O)CCCCCCCC(=O)O | 0.422 | 0.443 |
| CC(C)[C@H](N)C(=O)OCCOCn1cnc2c(=O)nc(N)[nH]c21 [Valaciclovir HCl] | 0.302 | 0.782 |
| CC12CCC(CC1=O)C2(C)C (configuration not stated) | 0.212 | 1.15 |
| OCCN1C[C@H](O)[C@@H](O)[C@H](O)[C@H]1CO | 0.514 | 0.724 |
| O=C(NCC1CCCCN1)c1cc(OCC(F)(F)F)ccc1OCC(F)(F)F (configuration not stated) | 0.508 | 0.624 |
| CCOC(=O)O[C@]1(C(=O)OCCl)CC[C@H]2[C@@H]3CCC4=CC(=O)C=C[C@]4(C)[C@H]3[C@@H](O)C[C@@]21C [Loteprednol etabonate] | 0.281 | 0.603 |
| CC(C)(C)NC(=O)[C@H]1CC[C@H]2[C@@H]3CC[C@H]4NC(=O)C=C[C@]4(C)[C@H]3CC[C@]12C | 0.27 | 0.691 |
| O=C(NC[C@H]1CN(c2ccc(N3CCOCC3=O)cc2)C(=O)O1)c1ccc(Cl)s1 [Rivaroxaban (Xarelto)] | 0.0017 | 0.837 |
